From PubChem BioAssay (NCATS)
Records with an inconclusive call do not appear. Calls of active or inactive are those of the source. The call rests on the fitted dose curve; in most records, active means well fitted curve in the direction sought with a large enough effect; inconclusive means small, poorly fitted or top-dose-only effect, or another doubt; inactive means no such curve, though single readings can be large; an effect the other way counts as inactive or inconclusive.
Potency means the concentration at half of the fitted maximal effect.

These compounds were tested against Ubiquitin carboxyl-terminal hydrolase 2 (Homo sapiens) (UniProt O75604) (assay: qHTS for Inhibitors of Ubiquitin-specific Protease USP2a Using CHOP2 as the Reporter: K484 Substrate (AID 652173;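 further: cleavage of internally quenched K48 di-ubiquitin substrate measured as rising fluorescence over time; nearly all actives have a fitted effect of over 70% in size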)). Details: USP2 cleavage of DiUb K48 IQF substrate, fluorescence; series mostly up to 57.5 µM.
Sequence of Ubiquitin carboxyl-terminal hydrolase 2 (Homo sapiens) (O75604 whole entry, looked up): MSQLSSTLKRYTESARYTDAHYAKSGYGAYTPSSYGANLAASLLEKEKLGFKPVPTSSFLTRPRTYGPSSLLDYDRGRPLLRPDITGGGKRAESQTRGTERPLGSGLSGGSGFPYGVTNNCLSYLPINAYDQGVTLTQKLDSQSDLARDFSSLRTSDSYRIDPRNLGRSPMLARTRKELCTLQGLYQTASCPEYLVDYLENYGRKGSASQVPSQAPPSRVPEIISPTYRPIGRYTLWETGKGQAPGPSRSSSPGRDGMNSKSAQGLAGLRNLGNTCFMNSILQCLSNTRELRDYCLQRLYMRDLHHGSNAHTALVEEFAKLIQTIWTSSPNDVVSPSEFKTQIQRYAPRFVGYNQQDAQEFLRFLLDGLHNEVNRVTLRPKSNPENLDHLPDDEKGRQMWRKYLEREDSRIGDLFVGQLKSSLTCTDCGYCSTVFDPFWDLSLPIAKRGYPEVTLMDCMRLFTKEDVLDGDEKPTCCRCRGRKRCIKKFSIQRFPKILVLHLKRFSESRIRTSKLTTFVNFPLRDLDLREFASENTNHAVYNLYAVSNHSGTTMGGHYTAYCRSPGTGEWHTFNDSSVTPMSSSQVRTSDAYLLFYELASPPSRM
Procedure, shortened: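 USP2 (dispensed at 5 nM) was pinned with compounds, then DiUb K48 internally quenched fluorescent substrate (dispensed at 100 nM) was added. The buffer was 20 mM Tris pH 8, 2 mM beta-mercaptoethanol and 0.05% CHAPS. Cleavage was read kinetically as rising fluorescence, Ex 525/Em 598.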
For `N#Cc1cnc(NS(=O)(=O)c2ccc(NC(=O)Cc3ccc(Cl)c(Cl)c3)cc2)s1`, the Potency was 3.43 µM (active).
In the case of `Cc1cccc(S(=O)(=O)Nc2cnccc2C(=O)Nc2nc(-c3ccccc3)cs2)c1`, the Potency is reported as 2.73 µM (active).
In the case of `Cc1ccc(-c2cc(C(=O)Nc3ccc4ccccc4c3)c3ccccc3n2)cc1C`, the Potency is reported as 19.3 µM (active).
For `O=C(Nc1nc(-c2ccccc2)cs1)c1ccncc1NS(=O)(=O)c1ccc(C(F)(F)F)cc1`, the Potency was 3.06 µM (active).
In the case of `O=C(Nc1ccc(S(=O)(=O)Nc2nccs2)cc1)c1ccc2ccccc2c1`, the Potency is reported as 2.73 µM (active).
With `CCCCC1CCC(C(=O)Nc2ccc(S(=O)(=O)Nc3cc(C)on3)cc2)CC1` (stereo not given) the Potency was 12.2 µM (active).
For `Cc1ccc(-c2cc(C(=O)Nc3ccc(C#N)cc3)c3ccccc3n2)cc1C`, the Potency was 12.2 µM (active).
In the case of `O=C(Nc1ccc(C(=O)Nc2nccs2)cc1)c1ccc2ccccc2c1`, the Potency is reported as 3.85 µM (active).
For `CCCc1ccc(C(=O)Nc2ccc(S(=O)(=O)Nc3nccs3)cc2)cc1`, the Potency was 21.7 µM (active).
For `Cc1ccc(-c2cc(C(=O)Nc3cccc(S(N)(=O)=O)c3)c3ccccc3n2)cc1C`, the Potency was 5.44 µM (active).
With `Cc1ccc(S(=O)(=O)Nc2cnccc2C(=O)Nc2nc(-c3cc4ccccc4o3)cs2)cc1` the Potency was 1.93 µM (active).
`Nc1ccc(S(=O)(=O)Nc2cnccc2C(=O)Nc2nc(-c3ccccc3)cs2)cc1` was tested, and the Potency was 17.2 µM (active).
`Cc1ccc(-c2cc(C(=O)Nc3ccc(S(=O)(=O)Nc4ccncc4)cc3)c3ccccc3n2)cc1C` was tested, and the Potency was 9.68 µM (active).
With `Cc1ccc(S(=O)(=O)Nc2ccccc2Nc2nc(-c3ccccc3)cs2)cc1` the Potency was 3.85 µM (active).
`COc1ccc(S(=O)(=O)Nc2cnccc2C(=O)Nc2nc(-c3ccccc3)cs2)cc1` was tested, and the Potency was 3.85 µM (active).
`Cc1ccc(S(=O)(=O)Nc2cnccc2C(=O)Nc2nc(-c3ccco3)cs2)cc1` was tested, and the Potency was 4.32 µM (active).
In the case of `Cc1ccc(-c2cc(C(=O)Nc3ccc(S(=O)(=O)Nc4cccnc4)cc3)c3ccccc3n2)cc1C`, the Potency is reported as 6.85 µM (active).
With `Cc1ccc(-c2cc(C(=O)Nc3ccncc3)c3ccccc3n2)cc1C` the Potency was 13.7 µM (active).
With `O=C(Nc1nc(-c2ccccc2)cs1)c1ccncc1NS(=O)(=O)c1ccc2c(c1)CCC2` the Potency was 1.93 µM (active).
For `Cc1ccc(S(=O)(=O)Nc2cnccc2C(=O)Nc2ccc(-c3nn[nH]n3)cc2)cc1`, the Potency was 8.63 µM (active).
With `Cc1ccc(S(=O)(=O)Nc2cnccc2C(=O)Nc2nc(-c3ccccc3F)cs2)cc1` the Potency was 2.17 µM (active).

Each compound was assayed against Tyrosine-protein kinase Yes (Homo sapiens) (UniProt P07947) (assay: qHTS for small molecule inhibitors of Yes1 kinase: Primary Screen (AID 686947; further: nearly all actives have a fitted effect of over 60% in size)). Details: Yes1 kinase biochemical qHTS inhibition; series mostly up to 76.9 µM.
Sequence of Tyrosine-protein kinase Yes (Homo sapiens) (P07947 whole entry, looked up): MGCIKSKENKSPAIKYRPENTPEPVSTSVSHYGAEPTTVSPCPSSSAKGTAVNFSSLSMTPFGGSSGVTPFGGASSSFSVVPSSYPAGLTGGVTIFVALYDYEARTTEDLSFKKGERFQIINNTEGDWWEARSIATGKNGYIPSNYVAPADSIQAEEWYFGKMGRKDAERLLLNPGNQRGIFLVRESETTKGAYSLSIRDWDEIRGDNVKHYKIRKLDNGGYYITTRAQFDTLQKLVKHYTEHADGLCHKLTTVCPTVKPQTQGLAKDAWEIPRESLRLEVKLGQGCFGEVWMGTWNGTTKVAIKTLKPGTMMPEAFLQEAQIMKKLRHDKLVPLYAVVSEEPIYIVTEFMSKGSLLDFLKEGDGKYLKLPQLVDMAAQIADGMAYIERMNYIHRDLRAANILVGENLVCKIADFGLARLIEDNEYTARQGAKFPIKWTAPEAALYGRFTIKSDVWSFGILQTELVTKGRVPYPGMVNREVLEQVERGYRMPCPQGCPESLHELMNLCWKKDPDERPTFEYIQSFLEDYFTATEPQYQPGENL
Procedure, shortened: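 Yes1 (4 nM) preincubated 20 min with compound, then 60 min room-temperature reaction with 0.1 mM ATP and 0.3 mg/mL poly(E4Y) in pH 7.5 Tris, 10 mM MgCl2. ADP measured by ADP-Glo luminescence, normalised to enzyme/no-enzyme controls.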
`COc1cc(C=NNc2ncnc3[nH]ncc23)ccc1O` was tested, and the Potency was 0.232 µM (active).
In the case of `CCOc1nccc2c1nc(-c1nonc1N)n2CC`, the Potency is reported as “inactive”.
`COc1ccc(-c2cc3c(N)ncnc3o2)cc1` was tested, and the Potency was 6.54 µM (active).
In the case of `N#Cc1c(NC(=O)c2ccc(F)cc2)sc2c1CCCC2`, the Potency is reported as “inactive”.
In the case of `CCn1c(-c2nonc2N)nc2c(C#CC(C)(C)O)nc(OCCNC)cc21`, the Potency is reported as 8.23 µM (active).
`CCN(CC)S(=O)(=O)c1ccc(OC)c(Nc2ncc(-c3ccccc3)o2)c1` was tested, and the Potency was 0.654 µM (active).
For `Cc1ccc(C(=O)NC(C)C)cc1-c1ccc(C(=O)NCC2CC2)cc1`, the Potency was “inactive”.
In the case of `CN1CCC(n2cnc(-c3ccc(F)cc3)c2-c2ccnc(N)n2)CC1`, the Potency is reported as 18.4 µM (active).
In the case of `N#Cc1cccc(Nc2ncc(-c3ccccc3)o2)c1`, the Potency is reported as 26 µM (active).
For `CC1=C(C(=O)Nc2ccc3[nH]ncc3c2)C(c2ccc(Cl)c(Cl)c2)CC(=O)N1` (stereo not given), the Potency was 2.92 µM (active).
For `Cc1cc(O)cc(C)c1C=Cc1cncc(-c2nn[nH]n2)c1`, the Potency was 0.0654 µM (active).
With `COc1cccc(COc2cc(-n3cnc4ccccc43)sc2C(N)=O)c1` the Potency was “inactive”.
For `COC(=O)c1ccc2c(c1)/C(=C/c1cc(Br)c(O)c(Br)c1)C(=O)N2`, the Potency was 0.733 µM (active).
For `CC(Oc1cc(-n2cnc3ccc(OCC4CCN(C)CC4)cc32)sc1C(N)=O)c1ccccc1C(F)(F)F` (stereo not given), the Potency was 1.46 µM (active).
With `CCn1c(-c2nonc2N)nc2c(C#CC(C)(C)O)nc(CN3CCCC3)cc21` the Potency was 23.2 µM (active).
For `Cc1ccc(C(=O)NC2CC2)cc1-c1ccc2[nH]ncc2c1`, the Potency was “inactive”.
With `N#Cc1ccc2c(-c3ccnc(NC4CC4)n3)c(-c3ccc(F)cc3)nn2c1` the Potency was 26 µM (active).
For `O=C1NC(=O)C(c2cccc(Cl)c2)=C1Nc1ccc(O)c(Cl)c1`, the Potency was 9.23 µM (active).
`Nc1nc(-c2cccc(Cl)c2)c(-c2ccc3ncccc3n2)s1` was tested, and the Potency was 1.16 µM (active).
